The text below walks through data of PubChem BioAssay (NCI).

The panel holds about 83,000 compounds, 20% with a hit somewhere; the sample as a whole holds those more often.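 48-hour exposure, single concentration, 96-well plates; percent growth endpoint where 0 means no net growth. Active: below 10.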 A number with no mark means an inactive call. Calls of active or inactive are those of the source.

The experiment deals with HL-60(TB) leukemia. The experiment in a line: NCI-60 one-dose screen, 48 h (100 = growth as untreated, 0 = no growth, -100 = all killed). The following applies: 10 µM unless noted.
Take `NC(=O)c1cc(I)ccc1NC(=O)/C=C/c1ccccc1`: the growth is 0.952% (active).

Take `c1ccc(CNc2ccc3nc(CCC4CCCCC4)[nH]c3c2)cc1`: the growth was 47%.

With `COc1ccc2c(c1)c(-c1nc(-c3cn(C)c4ccncc34)cs1)cn2C`, the growth is 81.7%.

On to `COc1ccc(Cn2cc3c(c2)-c2oncc2CC3)cc1OC`, for which the growth was 2.83% (active).

For `COCn1c(C(=O)OC)cc2oc(/C=C3/SC(=S)N(N)C3=O)cc21`, the growth is 76.9%.

Regarding `COc1ccc2nc3cc(Cl)ccc3c(Nc3cc(CN4CCCC4)c(O)c(CN4CCCC4)c3)c2n1`, the growth is -20.4% (active).

On to `Cc1nc(C)c(-c2nn3c(-c4cccc(F)c4)nnc3s2)s1`, for which the growth was 107%.

Regarding `N#Cc1c(N2CCNCC2)nc2sc3cc(Cl)c(Cl)cc3n2c1=N`, the growth is 89%.

Consider `N#CCCN1C/C(=C/c2ccc(Cl)cc2)C(=O)/C(=C/c2ccc(Cl)cc2)C1`, for which the growth is -16.5% (active).

Turning to `CC1(n2nnnc2N2CCCN(c3ncccc3N)CC2)CCC1`, the growth was 102%.

On to `OC(c1cccc(-n2ccc(C(F)(F)F)n2)c1)c1cnccc1NC1CCCCCC1` (centres undefined), for which the growth is -35.7% (active).

As for `CC1(C)CC[C@]23CC[C@]4(C)[C@H](CC[C@@H]5[C@@]6(C)C/C(=C/c7cccnc7)C(=O)C(C)(C)[C@@H]6CC[C@]54C)[C@H]2[C@H]1OC3=O`, the growth was -0.84% [100 µM] (active).

With `Nc1ccccc1SC1CC(=O)N(c2ccc(I)cc2)C1=O` (centres undefined), the growth was 65.6%.

As to `O=C1c2ccccc2NC(c2cn(-c3ccccc3)nc2-c2cccnc2)N1Cc1ccccc1` (centres undefined), the growth was 9.6% (active).

Take `COc1ccc(CN2CCc3c(Sc4ccccc4)nc(N)nc3C2=O)c(OC)c1`: the growth is 14.3%.

With `COc1c(Cl)cc(Cl)c2ccc(C=C3C(=O)N(C)C(=O)N(C)C3=O)nc12`, the growth was 98.1%.

`c1ccc(-c2ccc3c(c2)C2(CCNCC2)CN3)cc1`: the growth is 93.7%.

As for `O=C(NNC(=O)c1cccc(Cl)c1)c1ccccc1`, the growth is 94.3%.

On to `O=C1OC(c2ccccc2)C(O)=C1c1ccccc1` (centres undefined), for which the growth was 101%.

As for `c1ccc(N2c3nc4ccccc4cc3Sc3cc4ccccc4nc32)nc1`, the growth is 97.2%.

For `CCOC(=N)CC(=O)Nc1cccc(C)c1Cl`, the growth is 111%.

As to `CCOC(=O)C1C(=O)NC(C(=O)OCC)(C(=O)OCC)C1CC` (centres undefined), the growth is 106%.

As to `c1ccc2cc(C[n+]3ccn(CCCCCCCCCCCCn4cc[n+](Cc5ccc6ccccc6c5)c4)c3)ccc2c1`, the growth is -69.5% (active).

For `O=[N+]([O-])/C(=C/c1ccccc1)c1ccccc1`, the growth is 85.6%.

Consider `Cc1ccc2nc(-c3ccc(C(=O)N/N=C/c4ccc([N+](=O)[O-])cc4)cc3)[nH]c2c1`, for which the growth was 103%.

Regarding `O=C(O)[C@@H](Cc1ccc2ccccc2c1)NC(=O)n1c2ccccc2c2ccccc21`, the growth is 6.8% (active).

Regarding `N#C/C(=C\c1cn(Cc2ccccc2)c2ccccc12)C(=O)Nc1ncc(Cc2ccccc2Cl)s1`, the growth is 93.1%.

For the compound `CCn1cc(C(=O)N/N=C/c2ccccc2)c(=O)c2cc(F)c(N3CCNC(C)C3)c(F)c21` (centres undefined), the growth is 18.1%.

Take `CC(=O)[C@@]1(O)CC[C@H]2[C@@H]3CC[C@@H]4CC(=O)CC[C@]4(C)[C@H]3[C@@H](O)C[C@@]21C`: the growth was 102%.

As to `CN(C)CCSC1=Nc2ccc(Cl)cc2C(c2ccccc2Cl)N(C)C1` (centres undefined), the growth was 35.1%.

As to `O=C1CC(c2ccc3c(c2)OCO3)c2ncn(-c3ccc(Cl)cc3)c2N1` (centres undefined), the growth is -9.97% (active).

Consider `COc1c(O)cc2c(c1CC=C(C)C)OC(=O)c1c(cc(O)c(CC=C(C)C)c1O)O2`, for which the growth was 31%.

Consider `COc1ccc(C2CC(c3ccc4ccccc4c3)=NN2c2nc(O)c(C3=c4cc(OC)ccc4=NC3=O)s2)cc1` (centres undefined), for which the growth was 36.2%.

In the case of `Oc1[nH]c2ccc(Cl)cc2c1/C=c1/ccc2c(c1)N=C(c1cc(F)cc(F)c1)N=2`, the growth is 70.1%.

As to `CCCCCC(C)(CC(=O)O)CC(=O)O`, the growth was 90.5%.

Take `N#C/C(C(=O)c1ccccc1)=C1/C(=O)Nc2ccc(F)cc21`: the growth was 130%.

Take `COc1ccc(C2=NN(C(C)=O)C(c3ccc(Oc4ccnc5cc(Cl)ccc45)c(OC)c3)C2)cc1` (centres undefined): the growth is 78.4%.

As for `Clc1ccc(/C=C/c2ccccn2)c(Cl)c1`, the growth was 86%.

Take `O=C(N(c1ccccc1)c1ccccc1)n1cc(I)c2nc(Cl)nc(Cl)c21`: the growth was 22.9%.
